Measurements published in PubChem BioAssay AID686978 (National Center for Advancing Translational Sciences (NCATS), 2013).
Among all 420,000 compounds or so, about 64,000 (15%) were called active. Roughly 27% stayed inconclusive and do not appear here. The call rests on the fitted dose curve; in most records, active means well fitted inhibition curve with a large enough effect; inconclusive means small, poorly fitted or top-dose-only effect; inactive means flat fitted curve, though single readings scatter. Not all results are given here. Entries that show only a call come without a potency.

Assay: qHTS for Inhibitors of human tyrosyl-DNA phosphodiesterase 1 (TDP1): qHTS in cells in absence of CPT; further: nearly all actives have a fitted effect of over 55% in size
Conditions: DT40 Tdp1-/- hTDP1 cells, no CPT, ATP luminescence, 48 h; activity change, negative = growth inhibition: at 46.2 µM (top of the series)
Summary of the method: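 Chicken DT40 Tdp1-/- cells stably complemented with human TDP1 were seeded at 400 cells/well with DMSO in place of 20 nM camptothecin. After compound pinning, cells grew at least 48 hr at 37 °C; viability read by CellTiter-Glo luminescence.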
Potency means the concentration at half of the fitted maximal effect.

Row | Structure (SMILES) | Potency
1 | COc1cc(NC(=O)CCS(=O)(=O)c2ccc3c(c2)oc(=O)n3C)cc(OC)c1 | inactive
2 | COc1ccc(NC(=O)C2CCC(CNC(=O)[C@@H]3Cc4ccccc4CN3)CC2)cc1 (stereo partly specified) | inactive
3 | CN(C)CCOc1cccc(Br)c1 | inactive
4 | Clc1ccc(Cl)c(Oc2ccc(Oc3nc(Cl)ccc3Cl)cc2)n1 | inactive
5 | COc1ccc2c(c1OC)C(=O)OC2Nc1nc(-c2ccccc2)cs1 (stereo unspecified) | 1.84 µM (active)
6 | CN(c1ccc(C(=O)NCc2ccccn2)cc1)S(C)(=O)=O | inactive
7 | COc1cc(/C=N\NC(=O)C2C(=O)NCC2c2ccccc2)cc(OC)c1O (stereo unspecified) | inactive
8 | COc1cc(NC(=O)N2CCOCC2)cc(OC)c1 | inactive
9 | O=C(c1ccc2c(c1)N(Cc1ccccc1)C(=O)c1ccccc1S2(=O)=O)N1CCCC1 | 23.1 µM (active)
10 | Cc1nc2c(-c3ccccc3)c(C)[nH]n2c(=O)c1Cl | inactive
11 | c1ccc(CCc2ccccn2)cc1 | inactive
12 | COc1cc2c(C(=O)N(C)c3cc(Cl)ccc3OC)cn(C)c(=O)c2cc1OC | inactive
13 | COc1ccc(/C=C/c2nnc(NC(=O)C(C)C)s2)cc1 | inactive
14 | COc1ccc(C(=O)COC(=O)CCCC(=O)Nc2cc(C(F)(F)F)ccc2Cl)cc1 | inactive
15 | Nc1ccc2c(c1)C(O)c1ccc(Cl)cc1-2 (stereo unspecified) | inactive
16 | O=C(C1CCCO1)N(c1ccc(F)cc1)C1C=CS(=O)(=O)C1 (stereo unspecified) | inactive
17 | COC(=O)c1onc(-c2c(OC)cc(OC)cc2OC)c1C(=O)OC | inactive
18 | CC(C)CCNC(=O)CSc1nc2ccccc2nc1Cc1ccc(Cl)cc1 | inactive
19 | CC(C)n1c(NCc2c[nH]c3ccccc23)nc2ccccc21 | 13 µM (active)
20 | COc1ccc(NS(=O)(=O)c2cc(NC(=O)c3ccc(S(=O)(=O)N(C)C)cc3)ccc2N2CCOCC2)cc1 | inactive
21 | COc1cc(OC)c(C(=O)N2CCCC2)cc1OC | inactive
22 | COc1ccccc1C(=O)COC(=O)COc1ccc(C#N)cc1 | inactive

Row | Structure (SMILES) | Potency
23 | CCCCCCCC(=O)OC(CN1CCCCCC1)CN1CCCC1=O (stereo unspecified) | inactive
24 | Oc1ccc(/C=N/Nc2ccc(C(F)(F)F)cn2)cc1O | 2.59 µM (active)
25 | COc1ccc(Nc2ncc(C(=O)Nc3cc(C)ccc3OC)c3ccccc23)cc1 | 23.1 µM (active)
26 | CCOc1ccc2[nH]c(=O)c(CN(CCCO)C(C)=O)cc2c1 | inactive
27 | C/C(CC(=O)NC(C)(C)C)=N\NC(=O)c1ccco1 | inactive
28 | COc1ccc(NC(=O)C2=NNC(=O)CC2)cc1S(=O)(=O)N1CCCCC1 | inactive
29 | CCc1ccc(-n2c(SCc3cc(=O)n4cc(Br)ccc4n3)nc3[nH]ncc3c2=O)cc1 | 20.6 µM (active)
30 | O=C(Nc1ccccc1)c1ccccc1OCc1ccccc1 | inactive
31 | COc1ccc(N(CC(=O)NC2CCCC2)C(=O)CS(=O)CC(=O)Nc2ccc3c(c2)OCO3)cc1 (stereo unspecified) | inactive
32 | COc1ccc(NC(=O)CC(NC(C)c2ccccc2)C(=O)O)cc1 (stereo unspecified) | inactive
33 | Cc1ccsc1C(=O)NNC(=O)COc1ccc(Br)cc1 | inactive
34 | COc1ccc(NS(=O)(=O)c2cc3c(cc2C)N(C(C)=O)CCO3)cc1 | inactive
35 | COc1cc(-c2nnn(CC(=O)NCc3ccccc3)n2)cc(OC)c1OC | 14.6 µM (active)
36 | CN1CCN(c2ncc3c(n2)CC(c2ccccc2F)CC3=O)CC1 (stereo unspecified) | 18.4 µM (active)
37 | Cc1ccc(C(=O)Nc2ccc3[nH]c(=O)c(=O)[nH]c3c2)cc1 | inactive
38 | O=C(Oc1ccccc1)Oc1ccc2c(c1)oc(=O)c1ccccc12 | inactive
39 | Cc1cc2c(C)nc(N/N=C/c3ccccc3)nc2o1 | inactive
40 | CC(=O)OC(C)C[N+](C)(C)C (stereo unspecified) | inactive
41 | O=C(OCc1nc2ccccc2[nH]1)C1CCCCC1 | inactive
42 | O=C(COC(=O)c1ccc2c(c1)OCCO2)NCc1ccccc1Cl | inactive
43 | NC(=O)C1CCN(CC(O)CSc2ccc(F)cc2)CC1 (stereo unspecified) | inactive
44 | O=C(COc1ccc([N+](=O)[O-])cc1Cl)Nn1cnnc1 | inactive

Row | Structure (SMILES) | Potency
45 | C=CCC[C@@H](Cc1ccc(F)cc1)C(=O)OC[C@H](Cc1c[nH]c2ccccc12)NC(=O)[C@@H](CC=C)CC(=O)N(CCO)Cc1ccccc1 | 16.4 µM (active)
46 | CCN(CC)C(=O)C1=C(C)N(Cc2ccc(OC)cc2)C(=O)C(CC(=O)NCc2ccco2)C1 (stereo unspecified) | inactive
47 | COc1c(C(=O)N2CCCC2)ccc2ccccc12 | inactive
48 | Cc1c(C(=O)c2cccc([N+](=O)[O-])c2)c2ccccn2c1CCC#N | inactive
49 | CCOc1ccc(S(=O)(=O)Nc2nccs2)cc1 | inactive
50 | COc1ccccc1OCCOc1ccc(/C=C2\C(=N)N3N=C(C)SC3=NC2=O)cc1 | inactive
51 | CS(=O)(=O)Nc1cccc(C2=NN(S(=O)(=O)c3ccccc3)C(c3cccs3)C2)c1 (stereo unspecified) | inactive
52 | CN=C1SC(C(=O)O)CC(=O)N1C (stereo unspecified) | inactive
53 | O=C(CSc1nc2c(cnn2-c2ccc(F)cc2)c(=O)[nH]1)N1CCCCCC1 | inactive
54 | CSc1ncnc2c1ncn2CCCNCC(C)c1ccccc1 (stereo unspecified) | inactive
55 | CC1OC(OCC2OC(Oc3c(-c4ccc(O)c(O)c4)oc4cc(O)cc(O)c4c3=O)C(O)C(O)C2O)[C@@H](O)C(O)C1O (stereo partly specified) | inactive
56 | COCCOCCn1cnc2ccccc21 | inactive
57 | Cc1nc2cccnc2nc1C | inactive
58 | O=C(/C(=N\O)n1cncn1)c1ccc(Br)cc1Br | inactive
59 | CCC1=Nc2cc(C(=O)NCCCN3CCOCC3)ccc2Sc2ccc(Br)cc21 | 3.66 µM (active)
60 | COc1cccc(-c2ccc(SCC(=O)N3CCN(c4ccccc4)CC3)nn2)c1 | 16.4 µM (active)
61 | NC1=CC(=O)C(=O)c2cccnc21 | 3.66 µM (active)
62 | CC(C)Oc1ccc(C2NC(=O)NC2=O)cc1 (stereo unspecified) | inactive
63 | CCCCN1C(=O)c2[nH]nc(-c3ccccc3O)c2C1c1cccc(OCc2ccccc2)c1 (stereo unspecified) | 18.4 µM (active)
64 | COc1ccc(OC)c(Nc2nc3ccccc3n3cnnc23)c1 | inactive
65 | O=C(NCc1ccccc1)C(c1cccnc1)N(C(=O)c1csnn1)c1ccc(F)cc1 (stereo unspecified) | inactive
66 | FC(F)(F)c1cc(Nc2nc3ccccc3c3nncn23)ccc1Cl | 16.4 µM (active)
